{"source": "PubChem BioAssay AID602261", "about": "(Sanford-Burnham Center for Chemical Genomics, 2012)", "note": "In all, about 360,000 compounds went through this assay and about 2,400 (0.67%) were called active. This is one part of a sample in which actives are shown more often than they occur. A number with no mark means an inactive call.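 Rule for the calls: active = compounds whose normalised, plate-corrected inhibition of enzyme fluorescence in the single-dose primary screen is 50% or more; inactive = the rest.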"}
{"biological_target": "Fatty acid synthase (Homo sapiens) (UniProt P49327)", "sequence (P49327 whole entry, looked up)": "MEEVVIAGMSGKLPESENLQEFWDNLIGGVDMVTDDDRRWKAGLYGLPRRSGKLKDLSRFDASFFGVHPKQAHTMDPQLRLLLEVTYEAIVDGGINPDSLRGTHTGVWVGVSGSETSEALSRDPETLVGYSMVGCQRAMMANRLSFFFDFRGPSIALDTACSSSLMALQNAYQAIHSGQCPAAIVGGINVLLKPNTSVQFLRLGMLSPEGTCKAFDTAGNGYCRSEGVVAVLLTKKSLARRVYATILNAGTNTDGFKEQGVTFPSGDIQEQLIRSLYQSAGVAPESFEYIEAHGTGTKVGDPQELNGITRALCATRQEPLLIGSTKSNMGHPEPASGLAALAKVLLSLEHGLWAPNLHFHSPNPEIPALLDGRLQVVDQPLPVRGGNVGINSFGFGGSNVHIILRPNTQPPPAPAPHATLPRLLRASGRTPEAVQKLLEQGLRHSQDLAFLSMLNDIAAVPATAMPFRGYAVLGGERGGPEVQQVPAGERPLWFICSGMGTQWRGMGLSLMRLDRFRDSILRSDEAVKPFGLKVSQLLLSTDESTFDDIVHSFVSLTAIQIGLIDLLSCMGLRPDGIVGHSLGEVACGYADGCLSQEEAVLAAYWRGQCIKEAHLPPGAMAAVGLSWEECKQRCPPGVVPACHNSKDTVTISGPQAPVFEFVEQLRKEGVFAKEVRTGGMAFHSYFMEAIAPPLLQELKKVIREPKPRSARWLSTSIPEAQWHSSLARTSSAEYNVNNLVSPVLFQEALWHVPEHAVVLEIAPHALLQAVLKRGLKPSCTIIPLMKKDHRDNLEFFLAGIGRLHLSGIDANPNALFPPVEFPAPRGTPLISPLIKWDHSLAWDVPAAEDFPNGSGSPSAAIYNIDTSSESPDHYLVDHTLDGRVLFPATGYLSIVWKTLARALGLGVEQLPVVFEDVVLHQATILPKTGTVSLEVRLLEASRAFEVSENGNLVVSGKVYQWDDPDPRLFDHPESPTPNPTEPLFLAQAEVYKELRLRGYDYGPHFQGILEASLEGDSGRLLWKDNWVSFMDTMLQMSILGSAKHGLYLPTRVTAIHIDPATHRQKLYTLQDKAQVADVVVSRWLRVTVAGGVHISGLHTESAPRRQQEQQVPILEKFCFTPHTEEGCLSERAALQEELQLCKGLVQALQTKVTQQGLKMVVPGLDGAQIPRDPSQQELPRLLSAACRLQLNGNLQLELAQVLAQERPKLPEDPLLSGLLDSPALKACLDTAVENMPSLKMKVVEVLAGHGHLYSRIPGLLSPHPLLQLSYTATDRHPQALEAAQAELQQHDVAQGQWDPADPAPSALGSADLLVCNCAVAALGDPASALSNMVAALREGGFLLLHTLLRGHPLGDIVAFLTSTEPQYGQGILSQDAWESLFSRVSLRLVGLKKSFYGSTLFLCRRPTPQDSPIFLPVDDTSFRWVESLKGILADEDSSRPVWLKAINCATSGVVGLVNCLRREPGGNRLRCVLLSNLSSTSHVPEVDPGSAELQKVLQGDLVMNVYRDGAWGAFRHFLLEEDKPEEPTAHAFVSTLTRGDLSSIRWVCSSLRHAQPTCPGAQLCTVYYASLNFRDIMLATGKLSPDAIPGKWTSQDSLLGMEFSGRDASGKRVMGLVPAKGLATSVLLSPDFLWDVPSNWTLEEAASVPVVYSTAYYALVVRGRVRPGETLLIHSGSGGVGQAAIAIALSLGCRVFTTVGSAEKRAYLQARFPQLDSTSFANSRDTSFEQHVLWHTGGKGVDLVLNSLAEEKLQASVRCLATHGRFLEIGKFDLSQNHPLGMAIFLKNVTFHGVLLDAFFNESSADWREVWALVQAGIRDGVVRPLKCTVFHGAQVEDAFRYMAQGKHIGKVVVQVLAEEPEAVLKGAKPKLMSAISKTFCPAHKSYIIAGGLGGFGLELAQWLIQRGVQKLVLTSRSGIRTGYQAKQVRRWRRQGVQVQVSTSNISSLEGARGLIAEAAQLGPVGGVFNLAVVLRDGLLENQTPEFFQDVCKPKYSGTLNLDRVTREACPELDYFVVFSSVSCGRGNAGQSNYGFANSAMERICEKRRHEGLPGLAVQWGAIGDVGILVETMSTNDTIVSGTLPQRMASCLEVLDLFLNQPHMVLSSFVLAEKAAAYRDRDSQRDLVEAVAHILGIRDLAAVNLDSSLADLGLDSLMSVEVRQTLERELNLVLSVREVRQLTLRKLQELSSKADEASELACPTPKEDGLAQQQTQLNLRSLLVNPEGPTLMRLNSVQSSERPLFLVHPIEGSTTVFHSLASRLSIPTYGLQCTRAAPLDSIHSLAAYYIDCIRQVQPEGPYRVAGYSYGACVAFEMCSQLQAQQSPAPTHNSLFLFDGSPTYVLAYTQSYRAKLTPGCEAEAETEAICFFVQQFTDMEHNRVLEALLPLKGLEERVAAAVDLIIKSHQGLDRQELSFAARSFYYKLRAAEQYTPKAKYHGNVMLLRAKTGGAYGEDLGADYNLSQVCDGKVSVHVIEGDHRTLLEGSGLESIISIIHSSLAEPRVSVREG", "assay": "inhibition of human FAS-TE enzyme activity – biochemical, fluorescence intensity, uHTS, primary screen (AID 602261);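 note: 0% = DMSO with enzyme and 100% = substrate without enzyme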", "conditions": "recombinant FAS-TE, OMFH fluorogenic substrate, fluorescence endpoint; at 15 µM; stronger effect = higher value"}
{"smiles": "C[C@H](NC(=O)c1nc[nH]c1C(=O)N[C@@H](C)C(=O)OC(C)(C)C)C(=O)OC(C)(C)C", "inhibition": "-7%"}
{"smiles": "CCCN1CCN(C(=O)Cn2ncc3ccccc32)CC1", "inhibition": "-2.9%"}
{"smiles": "Cc1ccc(N2C(=O)C3N=NN(CC(=O)N4N=C(c5cccc6ccccc56)CC4c4ccccc4)C3C2=O)cc1", "note": "(stereo not drawn)", "inhibition": "83.2% (active)"}
{"smiles": "COCCn1c(SCC(=O)Nc2cc(Cl)ccc2OC)nc2c(c1=O)SC(C)C2", "note": "(stereo not drawn)", "inhibition": "20.2%"}
{"smiles": "O=S1(=O)C[C@@H](N2CCN(CCO)CC2)[C@H](COCc2ccccc2)N1", "inhibition": "-9.7%"}
{"smiles": "O=C(CN1CCCCC1)N1c2ccccc2Sc2ccc(C(F)(F)F)cc21", "inhibition": "11.9%"}
{"smiles": "N[C@@H](Cc1ccccc1)C(=O)N1CCC(C(=O)NCC(=O)Nc2ccc(F)cc2)CC1", "inhibition": "-6.7%"}
{"smiles": "O=S(=O)(Nc1cccc(-n2cnnn2)c1)c1cnc(Cl)c(Cl)c1", "inhibition": "56.8% (active)"}
{"smiles": "COc1cc(C(O)c2nc(-c3cnn(C)c3)cs2)ccc1F", "note": "(stereo not drawn)", "inhibition": "-5.1%"}
{"smiles": "Cc1cccc(C(=O)N2CCN(S(=O)(=O)N3CCCCC3)CC2)c1", "inhibition": "-2.1%"}
{"smiles": "CCOC(=O)C1=CC[C@@H](c2ccccc2)N(S(=O)(=O)c2ccc(C)cc2)[C@H]1c1ccc(CC)cc1", "inhibition": "31.8%"}
{"smiles": "Cc1ccc2c(c1)C(O)(CC(=O)c1cccc(-n3cccc3)c1)C(=O)N2", "note": "(stereo not drawn)", "inhibition": "2.6%"}
{"smiles": "O=S(=O)(c1ccc(F)cc1)n1ccc(-c2cnc(-c3ccccc3)s2)n1", "inhibition": "67.2% (active)"}
{"smiles": "O=C(Cc1ccccc1)NNS(=O)(=O)c1ccc([N+](=O)[O-])cc1", "inhibition": "11.1%"}
{"smiles": "O=C(NCCC1=CCCCC1)c1ccc(Cl)c([N+](=O)[O-])c1", "inhibition": "59.5% (active)"}
{"smiles": "COCCCNC(=O)CNC(=O)c1nn(-c2ccc(OC)cc2)c(=O)c2ccccc12", "inhibition": "-6.6%"}
{"smiles": "O=C(COC(=O)c1ccccc1Cl)NC1CCCCCCC1", "inhibition": "8.2%"}
{"smiles": "CCCCNC(=O)OC1CC2CC1[C@H]1CCCCN1C2=O", "note": "(stereo partly drawn)", "inhibition": "-13%"}
{"smiles": "Cc1cccc(NC(=O)CSc2nc3c(c(=O)[nH]2)CCC3)c1C", "inhibition": "-9.1%"}
{"smiles": "COc1ccc(CNC(=O)C(=O)NCC2OCCN2C(=O)c2ccc(OC)cc2)cc1", "note": "(stereo not drawn)", "inhibition": "-1.4%"}
{"smiles": "CC1=CC(=C(C#N)c2nc3ccccc3s2)C=C(C)N1c1ccc(F)cc1F", "inhibition": "59.2% (active)"}
{"smiles": "NS(=O)(=O)c1cccc(NC(=O)COC(=O)c2cc([N+](=O)[O-])ccc2N2CCCC2)c1", "inhibition": "26.9%"}
{"smiles": "CCC(C)N(C(=O)CSc1ncnc2c1cnn2-c1ccccc1)C1CCS(=O)(=O)C1", "note": "(stereo not drawn)", "inhibition": "22.1%"}
{"smiles": "Cc1nc2c(OCc3cccc(Cl)c3)cccn2c1N(C)CC1CC1", "inhibition": "17.1%"}
{"smiles": "COc1ccc(C2CC(c3ccccc3)=NN2C(=O)c2ccc(Cl)c([N+](=O)[O-])c2)cc1", "note": "(stereo not drawn)", "inhibition": "65.8% (active)"}
{"smiles": "Cc1cccc([C@@H]2[C@@H]3C(=O)N(Cc4ccccc4)C(=O)[C@@H]3[C@]3(C)C(=O)N(c4ccc(Br)cc4)C(=O)N23)c1", "inhibition": "39.4%"}
{"smiles": "N#Cc1c(/N=C/N2CCCC2)oc(-c2ccccc2)c1-c1ccccc1", "inhibition": "27.6%"}
{"smiles": "COc1ccc(NC(=O)/C(Cl)=C(/Cl)S(=O)Cc2ccc(C)cc2)cn1", "note": "(stereo not drawn)", "inhibition": "53.3% (active)"}
{"smiles": "CCOC(=O)[C@H]1[C@H]2COc3ccc(OC)cc3[C@@H]2N2C(=O)c3ccc(F)cc3NC(=O)[C@@]12C", "inhibition": "-4.6%"}
{"smiles": "COC(=O)CCC(=O)N1CCCC(CO)(Cc2ccccc2)C1", "note": "(stereo not drawn)", "inhibition": "-5.2%"}
{"smiles": "Cc1ccc(NC(=O)N2CCC(O)(c3cccnc3)CC2)cc1", "inhibition": "-3.3%"}
{"smiles": "COc1c(C)cc(C(O)c2ncc(-c3cccc(C(F)(F)F)c3)[nH]2)cc1C", "note": "(stereo not drawn)", "inhibition": "7.9%"}
{"smiles": "CCCOc1ccc(/C(O)=C2/C(=O)C(=O)N(CCN(C)C)C2c2ccc(OC)c(OC)c2)cc1", "note": "(stereo not drawn)", "inhibition": "-4.4%"}
{"smiles": "COc1cc(-c2noc(C3CCCN(S(=O)(=O)c4cccc(Cl)c4)C3)n2)cc(OC)c1OC", "note": "(stereo not drawn)", "inhibition": "50.7% (active)"}
{"smiles": "Cc1ccc(C(=O)N/C(=C/c2cccs2)C(=O)N2CCCCC2)cc1", "inhibition": "-8.4%"}
{"smiles": "CC1c2nc3ccccc3n2C(CC(=O)NCCCN2CCOCC2)C(=O)N1Cc1ccccc1", "note": "(stereo not drawn)", "inhibition": "-2.2%"}
{"smiles": "COc1ccccc1-c1nc(C(F)(F)F)c(OC)o1", "inhibition": "-1.4%"}
{"smiles": "O=C(Nc1cccc(C(F)(F)F)c1)c1ccc(N2CCNCC2)c([N+](=O)[O-])c1", "inhibition": "-5%"}
{"smiles": "CC1(c2cccc(N)c2)OCCO1", "inhibition": "-9.3%"}
{"smiles": "O=C(NCc1ccccc1)C1CCN(C(=O)Cc2ccccc2)CC1", "inhibition": "-4.1%"}
{"smiles": "O=C1N(c2ccc(Cl)cc2)C(c2ccc(Cl)cc2)N2CCCN12", "note": "(stereo not drawn)", "inhibition": "21.3%"}
{"smiles": "CC1CCCCC1NC(=O)C1CCCN1S(=O)(=O)c1cccc2nsnc12", "note": "(stereo not drawn)", "inhibition": "-4.8%"}
{"smiles": "COc1ccc(-c2nnc(SC(=O)N3c4ccccc4Sc4ccccc43)o2)cc1", "inhibition": "51.9% (active)"}
{"smiles": "Cn1c(NN)nc2sc3c(c2c1=O)CCC3", "inhibition": "0%"}
{"smiles": "COc1ccc(S(=O)(=O)N(CCCN2CCCC2=O)Cc2cc3c(C)ccc(C)c3[nH]c2=O)cc1", "inhibition": "-3%"}
{"smiles": "COCCCN1C(=O)C(CC(=O)NCc2cccs2)CC(C(=O)N2CCOCC2)=C1C", "note": "(stereo not drawn)", "inhibition": "-5.4%"}
{"smiles": "NS(=O)(=O)c1ccc(N=Cc2ccc(Br)s2)cc1", "inhibition": "-8.2%"}
{"smiles": "CCOC(=O)Cn1nnnc1C", "inhibition": "-1.8%"}
{"smiles": "COC(=O)c1sc2[nH]c(=S)n(N)c(=O)c2c1C", "inhibition": "-6.3%"}
{"smiles": "O=C(Nc1ccc(C(F)(F)F)cc1)c1cccc(-n2cnnn2)c1", "inhibition": "64.5% (active)"}
{"smiles": "CC(C)[C@@H]1COC(c2cccc(C3=N[C@H](C(C)C)CO3)c2)=N1", "inhibition": "1.1%"}
{"smiles": "COCCN1C2=C(COC(C)(C)C2)C(=S)NC1c1ccccc1", "note": "(stereo not drawn)", "inhibition": "-8.2%"}
{"smiles": "CC(C)=CCc1ccc(O)c(=O)cc1C(C)C", "inhibition": "-0.3%"}
{"smiles": "CC(=O)c1sc(NC(=O)C2=NN(c3ccccc3)C(=O)CC2)nc1C", "inhibition": "-6.4%"}
{"smiles": "COc1ccc([N+](=O)[O-])cc1N(CC(O)CN(CC(C)C)CC(C)C)S(=O)(=O)c1ccc(C)cc1", "note": "(stereo not drawn)", "inhibition": "32.7%"}
{"smiles": "CC1CCN(C(=S)c2cccc(O)c2)CC1", "inhibition": "-0.1%"}
{"smiles": "O=C(/C=C/c1cccc([N+](=O)[O-])c1)N1CCN(Cc2ccccc2)CC1", "inhibition": "69.8% (active)"}
{"smiles": "Cc1cc(C(=O)COc2ccccc2[N+](=O)[O-])c(C)n1-c1cccc(S(=O)(=O)N2CCOCC2)c1", "inhibition": "58.7% (active)"}
{"smiles": "COc1ccc(C2=NN(C(=O)c3ccccc3C(=O)O)C(c3ccccc3O)C2)cc1", "note": "(stereo not drawn)", "inhibition": "-6.4%"}
{"smiles": "CCCN1Cc2cccc(C(=O)Nc3ccc(S(=O)(=O)N4CCCCCC4)cc3)c2C1=O", "inhibition": "54.7% (active)"}
{"smiles": "O=C(CNC(=O)OCc1ccccc1)NC1CCCCNC1=O", "note": "(stereo not drawn)", "inhibition": "-2.6%"}
{"smiles": "CC(C)(O)C#Cc1ncc(C(F)(F)F)cc1Cl", "inhibition": "-1.4%"}
{"smiles": "COc1ccc(C2Nc3ccccc3C(=O)N2Cc2ccccc2)cc1Cn1nnc2ccccc21", "note": "(stereo not drawn)", "inhibition": "35.8%"}
{"smiles": "Cc1nnc(-c2ccc(Oc3ccc(C)c(C)c3)c([N+](=O)[O-])c2)o1", "inhibition": "21.4%"}
{"smiles": "CC(C=Cc1ccccc1)=NNS(=O)(=O)c1ccc([N+](=O)[O-])cc1", "inhibition": "58.3% (active)"}
{"smiles": "Cc1ccc(S(=O)(=O)N2C[C@@H](C)[C@]3(C2)[C@H](O)[C@H](OC(=O)NCc2ccccc2)C[C@H]2C(=O)N(c4ccccc4)C(=O)[C@H]23)cc1", "inhibition": "18.7%"}
{"smiles": "Cc1cccc(N=C2NC(=O)/C(=C/c3cn(C)c4ccccc34)S2)c1", "inhibition": "52.4% (active)"}
{"smiles": "Cc1ccc(NC(=O)[C@H](Cc2ccccc2)NC(=O)CC[C@H]2O[C@@H](n3ccc(=O)[nH]c3=O)[C@H](O)[C@@H]2O)cc1C", "inhibition": "-9.9%"}
{"smiles": "Cc1cccc(N2CCC(NCc3c(C(=O)N4CCCCC4)nc4c(C)cccn34)CC2)c1", "inhibition": "-1.6%"}
{"smiles": "CSc1n[nH]c(=S)n1N", "inhibition": "-4.3%"}
{"smiles": "CC(C)(C)NC(=O)NC(=O)COC(=O)Cc1ccc(Cl)cc1Cl", "inhibition": "69.5% (active)"}
{"smiles": "COc1ccc([N+](=O)[O-])cc1NC(=O)c1ccc(N(Cc2ccccc2C)S(C)(=O)=O)cc1", "inhibition": "62.6% (active)"}
{"smiles": "Cc1nc2c(OCc3ccc(Cl)cc3Cl)cccn2c1N(C)CC1CC1", "inhibition": "57.2% (active)"}
{"smiles": "O=C(c1ccc(Oc2ccc(Cl)cc2)c([N+](=O)[O-])c1)N1CCCC1", "inhibition": "-19.7%"}
{"smiles": "CCc1ccc([C@@H]2CC(=O)[C@@H]3CN(S(=O)(=O)c4ccc(C)cc4)[C@H](c4ccc(Cl)cc4)C[C@@H]3N2S(=O)(=O)c2ccc(C)cc2)cc1", "inhibition": "12.7%"}
{"smiles": "CC(C)[C@H](NC(=O)N1c2ccccc2NC(=O)[C@@H]1C(C)C)C(=O)N[C@H](C(=O)O)c1ccccc1", "inhibition": "-2.6%"}
{"smiles": "Cc1ccc(Oc2cc(NC(=O)CCCn3nc(C)c([N+](=O)[O-])c3C)cc([N+](=O)[O-])c2)cc1", "inhibition": "30.9%"}
{"smiles": "Cc1cc(C(=O)OCC(=O)Nc2ccccc2Cl)c(C)o1", "inhibition": "7.5%"}
{"smiles": "CCN1CCCC1CNC(=O)c1ccc2c(c1)NC(=O)/C(=C\\c1ccccc1F)S2", "note": "(stereo not drawn)", "inhibition": "-6.6%"}
{"smiles": "CCOc1ccc2[nH]c(=S)sc2c1", "inhibition": "-1.4%"}
{"smiles": "COc1cccc(CNS(=O)(=O)c2cc3c(cc2C)n(C)c(=O)c(=O)n3C)c1", "inhibition": "-4.2%"}
{"smiles": "O=C(c1cccc(Cl)c1)N1CCN(Cc2ccccc2)CC1", "inhibition": "-4.7%"}
{"smiles": "COc1ccc(NC(=O)C2Cc3c(-c4ccc5c(c4)OCO5)ccnc3O2)cn1", "note": "(stereo not drawn)", "inhibition": "1.3%"}
{"smiles": "CCOCCOC(=O)C1=C(C)NC(=O)NC1c1ccc2c(c1)OCO2", "note": "(stereo not drawn)", "inhibition": "-6.1%"}
{"smiles": "CCc1nnc(NS(=O)(=O)c2ccc(NC(=O)c3cccc(OC(F)(F)C(F)F)c3)cc2)s1", "inhibition": "15.6%"}
{"smiles": "CCCCCCN1CCN(C2CN(Cc3cn(Cc4ccc(F)cc4)nn3)S(=O)(=O)C2)CC1", "note": "(stereo not drawn)", "inhibition": "-7.8%"}
{"smiles": "CC(=O)c1sc(N/N=C/c2ccc(C(C)C)cc2)nc1C", "inhibition": "58.4% (active)"}
{"smiles": "CC1(C)OC(=O)N2CCc3ccccc3C21C", "note": "(stereo not drawn)", "inhibition": "-4.7%"}
